Consider seven compounds from PubChem BioAssay (EPA / NIEHS).

Results filed as inconclusive are left out. Active and inactive are the calls of the source. How the source made its calls, unless noted: active means hit-call score of the fitted dose curve at least 0.9, where 1 is the maximum; inactive means score below 0.9.

Assay [1] can be described thus: ATG_Sox_CIS: Attagene CIS-FACTORIAL HepG2 Assay for human SRY-box transcription factor (SOX) (AID 2282960). The settings on record: HepG2 Attagene cis-factorial SOX reporter, mRNA; actives raise or lower the signal. The procedure, abridged: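 Cells were transfected with reporter constructs under cis-regulatory promoters, then exposed to chemicals for 24 h. Reporter transcripts were quantified by fluorescence after RT-PCR and capillary electrophoresis; activity was fitted in both directions against DMSO.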

Assay [2] concerns the target Transcription factor Sp1 (Homo sapiens) (UniProt P08047). In words: ATG_Sp1_CIS: Attagene CIS-FACTORIAL HepG2 Assay for human Specificity Protein 1 (Sp1) (AID 2282961). The settings on record: HepG2 Sp1 cis-reporter transcription, actives raise or lower the signal. The procedure, abridged: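 Measures mRNA induction of an Sp1-linked reporter in HepG2 cells 24 h post-dosing. Multiplexed reporters read by RT-PCR and capillary electrophoresis; DMSO serves as negative control and baseline.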

Assay [3] is described as follows: ATG_SREBP_CIS: Attagene CIS-FACTORIAL HepG2 Assay for human Sterol Regulatory Element Binding (SREBP) (AID 2282962). The settings on record: HepG2 Attagene cis-factorial SREBP reporter, mRNA; actives raise or lower the signal. The procedure, abridged:
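Readout: fluorescent reporter-transcript peaks resolved by capillary electrophoresis after RT-PCR. Cells were human HepG2 carrying transfected cis-promoter reporter constructs, dosed for 24 h. Gain or loss of signal was fitted against DMSO controls.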

In assay [4] the target is Signal transducer and activator of transcription 3 (Homo sapiens) (UniProt P40763). In words: ATG_STAT3_CIS: Attagene CIS-FACTORIAL HepG2 Assay for human Signal Transducer and Activator of Transcription 3 (STAT3) (AID 2282963). The settings on record: HepG2, Attagene cis-factorial STAT3 reporter transcription; actives raise or lower the signal. The procedure, abridged: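 Uses human liver HepG2 transiently carrying cis-regulated reporter transcription units. Following 24 h dosing, reporter mRNA induction was detected by RT-PCR and capillary electrophoresis, analysed bidirectionally versus DMSO.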

Assay [5] in a line: ATG_TCF_b_cat_CIS: Attagene CIS-FACTORIAL HepG2 Assay for human T-Cell-Factor with beta-catenin (TCF/b-cat) (AID 2282965). The settings on record: HepG2 TCF/beta-catenin cis-reporter transcription, actives raise or lower the signal. The procedure, abridged:
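In this cis-format system, transfected HepG2 cells report endogenous transcription factor activity. Readout after 24 h exposure is reporter transcript abundance from RT-PCR and capillary electrophoresis, analysed for gain or loss of signal versus DMSO.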

Assay [6] can be described thus: ATG_TAL_CIS: Attagene CIS-FACTORIAL HepG2 Assay for human TAL Basal Promoter (AID 2282966).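 Further: background control endpoint measuring basal TAL promoter reporter mRNA not a specific factor.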 The settings on record: HepG2 Attagene cis-factorial TAL promoter reporter; actives raise or lower the signal. The procedure, abridged:
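HepG2, transient MRTU transfection, 24 h compound exposure; RNA → oligo(dT) RT → PCR → 6-FAM primer extension → HpaI digest → CE fluorescence. Bidirectional curve fit vs DMSO. Background-control readout.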

Assay [7] can be described thus: ATG_TGFb_CIS: Attagene CIS-FACTORIAL HepG2 Assay for human Transforming Growth Factor (TGF) (AID 2282967). The settings on record: HepG2 Attagene CIS TGFb reporter, mRNA transcription; actives raise or lower the signal. The procedure, abridged: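 Readout: fluorescently labeled reporter cDNA fragments resolved by capillary electrophoresis after RT-PCR. Transfected HepG2 cells dosed for 24 h; endogenous TF activity at TGFB1-linked cis element; gain or loss fitted relative to DMSO.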

Assay [8] can be described thus: ATG_VDRE_CIS: Attagene CIS-FACTORIAL HepG2 Assay for human Vitamin D Receptor Element (VDRE) (AID 2282968). The settings on record: HepG2 VDRE cis-reporter transcription, actives raise or lower the signal. The procedure, abridged:
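Transfected HepG2 reporter cells, chemical treatment 24 h. RNA isolated, cDNA amplified with reporter-specific primers, products analysed by capillary electrophoresis. Endpoint fitted in both directions versus DMSO.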

Assay [9] concerns the target X-box-binding protein 1 (Homo sapiens) (UniProt P17861). The assay is described as follows: ATG_Xbp1_CIS: Attagene CIS-FACTORIAL HepG2 Assay for human X-box Binding Protein 1 (XBP1) (AID 2282972). The settings on record: HepG2 XBP1 cis-element reporter, Attagene multiplex; actives raise or lower the signal. The procedure, abridged: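 Read-out: fluorescent reporter mRNA fragments resolved by capillary electrophoresis after RT-PCR. Human HepG2 liver cells carried transfected cis-promoter reporter units and were exposed to chemicals for 24 hours. Gain or loss of signal fitted relative to DMSO baseline.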

A short description of assay [10]: ATG_M_19_TRANS: Attagene TRANS-FACTORIAL HepG2 Assay for M19 Transcription Factor (Internal Marker) (AID 2282974; active means hit-call score of the fitted dose curve at least 0.9, where 1 is the maximum). The settings on record: HepG2 Attagene TRANS-FACTORIAL M19 internal marker reporter. The procedure, abridged: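 After transfection of HepG2 with GAL4-UAS-driven reporter constructs, cells are dosed for 24 h. Total RNA is reverse-transcribed, reporter sequences PCR-amplified and labelled, then HpaI-digested and sized by capillary electrophoresis.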

For assay [11], the target named is Glucocorticoid receptor (Homo sapiens) (UniProt P04150). The assay is described as follows: ATG_GR_TRANS: Attagene TRANS-FACTORIAL HepG2 Assay for human Glucocorticoid Receptor (GR) (AID 2282978; active means hit-call score of the fitted dose curve at least 0.9, where 1 is the maximum;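 further: activators score as hits since higher reporter transcript over DMSO is fitted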). The settings on record: HepG2 Attagene TRANS GR reporter, mRNA transcription. The procedure, abridged: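 Multiplexed TRANS reporter system, HepG2; 24 h exposure; RNA → oligo(dT) RT → reporter-specific PCR → 6-FAM primer extension → HpaI cut → CE fluorescence. Gain-of-signal vs DMSO.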

Assay [12] concerns the target Oxysterols receptor LXR-beta (Homo sapiens) (UniProt P55055). In words: ATG_LXRb_TRANS: Attagene TRANS-FACTORIAL HepG2 Assay for human Liver X Receptor beta (LXRb) (AID 2282981; active means hit-call score of the fitted dose curve at least 0.9, where 1 is the maximum). The settings on record: HepG2 Attagene TRANS GAL4-LXRb reporter, mRNA. The procedure, abridged:
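Liver-derived HepG2 cells transfected with Gal4-responsive reporters were dosed for 24 h. Activation was scored as rise in reporter mRNA, by RT-PCR and capillary electrophoresis, above DMSO baseline.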

For assay [13], the target named is Oxysterols receptor LXR-alpha (Homo sapiens) (UniProt Q13133). In words: ATG_LXRa_TRANS: Attagene TRANS-FACTORIAL HepG2 Assay for human Liver X Receptor alpha (LXRa) (AID 2282980; active means hit-call score of the fitted dose curve at least 0.9, where 1 is the maximum). The settings on record: HepG2 Attagene TRANS reporter, LXRa transactivation. The procedure, abridged:
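Read-out: reporter transcript levels by RT-PCR plus capillary electrophoresis, fluorescence intensity. Transiently transfected HepG2, exogenous NR-GAL4 chimera, GAL4-UAS reporters; 24 h compound exposure. Activity = increase over DMSO negative control.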

Assay [14] concerns the target Nuclear receptor subfamily 1 group I member 3 (Homo sapiens) (UniProt Q14994). In words: ATG_CAR_TRANS: Attagene TRANS-FACTORIAL HepG2 Assay for human Constitutive Androstane Receptor (CAR) (AID 2282969; active means hit-call score of the fitted dose curve at least 0.9, where 1 is the maximum;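 further: activators raise reporter mRNA above DMSO so AC50 marks induction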). The settings on record: HepG2 Attagene TRANS-FACTORIAL CAR reporter. The procedure, abridged:
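Steps: transient transfection of HepG2 with multiple GAL4-UAS reporter units; 24 h compound incubation; RNA isolation, RT-PCR, 6-FAM primer extension, HpaI digest; capillary electrophoresis. Gain-of-signal relative to DMSO negative control.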

Assay [15] in a line: ATG_GAL4_TRANS: Attagene TRANS-FACTORIAL HepG2 Assay for GAL4 (Internal Marker) (AID 2282976; active means hit-call score of the fitted dose curve at least 0.9, where 1 is the maximum). The settings on record: HepG2 Attagene TRANS GAL4 internal marker reporter. The procedure, abridged:
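RT-PCR/capillary electrophoresis readout of reporter mRNA. HepG2, transient MRTU transfection (GAL4-UAS reporters), 24 h compound exposure. Background-control endpoint, positive direction vs DMSO baseline.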

Assay [16] in a line: ATG_TA_CIS: Attagene CIS-FACTORIAL HepG2 Assay for human TA Basal Promoter (AID 2282964). The settings on record: HepG2 Attagene CIS-factorial TA basal promoter reporter; actives raise or lower the signal. The procedure, abridged: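 Transfected HepG2, 24 h compound exposure; RNA → RT-PCR → FAM primer extension → HpaI cut → CE fluorescence. Gain/loss-of-signal fitted against DMSO negative control. Background-control readout.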

Assay [17] deals with Estrogen receptor (Homo sapiens) (UniProt P03372). In words: ATG_ERa_TRANS: Attagene TRANS-FACTORIAL HepG2 Assay for human Estrogen Receptor alpha (ERa) (AID 2282970; active means hit-call score of the fitted dose curve at least 0.9, where 1 is the maximum). The settings on record: HepG2 Attagene TRANS ERa GAL4 reporter, mRNA. The procedure, abridged: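 Reporter mRNA induction after 24 hours, detected by fluorescent RT-PCR and capillary electrophoresis, gives the read-out. Cells are HepG2 transiently transfected with GAL4-UAS reporter transcription units responding to chimeric NR-Gal4. Activity is taken as gain of signal over DMSO baseline.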

Assay [18] addresses Steroid hormone receptor ERR1 (Homo sapiens) (UniProt P11474). In words: ATG_ERRa_TRANS: Attagene TRANS-FACTORIAL HepG2 Assay for human Estrogen-Related Receptor alpha (ERRa) (AID 2282971; active means hit-call score of the fitted dose curve at least 0.9, where 1 is the maximum). The settings on record: HepG2 Attagene TRANS reporter, ERRa transactivation. The procedure, abridged: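 Transfected HepG2, 24 h dosing, ERRa-Gal4 chimera driving GAL4-UAS reporter. Readout: reporter mRNA via RT-PCR plus capillary electrophoresis (fluorescence). Positive direction vs DMSO control.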

Chain of Estrogen receptor (Homo sapiens) (P03372 whole entry, looked up, the tested form may be a part): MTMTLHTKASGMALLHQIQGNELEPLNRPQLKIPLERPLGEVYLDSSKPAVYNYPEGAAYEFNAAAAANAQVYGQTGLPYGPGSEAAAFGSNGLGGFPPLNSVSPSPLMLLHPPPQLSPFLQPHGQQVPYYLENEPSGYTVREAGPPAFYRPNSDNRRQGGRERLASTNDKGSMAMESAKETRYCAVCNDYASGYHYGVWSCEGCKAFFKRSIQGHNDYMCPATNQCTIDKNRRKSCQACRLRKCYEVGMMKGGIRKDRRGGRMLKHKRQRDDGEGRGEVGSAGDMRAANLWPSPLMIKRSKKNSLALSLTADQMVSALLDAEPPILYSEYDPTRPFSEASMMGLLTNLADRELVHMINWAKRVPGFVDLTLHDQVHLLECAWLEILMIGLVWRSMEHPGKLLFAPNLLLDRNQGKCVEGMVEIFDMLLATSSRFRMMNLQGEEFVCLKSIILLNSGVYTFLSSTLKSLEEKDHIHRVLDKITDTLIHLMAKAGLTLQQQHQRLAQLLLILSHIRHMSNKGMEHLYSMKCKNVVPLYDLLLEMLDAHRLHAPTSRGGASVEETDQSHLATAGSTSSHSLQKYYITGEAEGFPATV
Chain of Oxysterols receptor LXR-alpha (Homo sapiens) (Q13133 whole entry, looked up, the tested form may be a part): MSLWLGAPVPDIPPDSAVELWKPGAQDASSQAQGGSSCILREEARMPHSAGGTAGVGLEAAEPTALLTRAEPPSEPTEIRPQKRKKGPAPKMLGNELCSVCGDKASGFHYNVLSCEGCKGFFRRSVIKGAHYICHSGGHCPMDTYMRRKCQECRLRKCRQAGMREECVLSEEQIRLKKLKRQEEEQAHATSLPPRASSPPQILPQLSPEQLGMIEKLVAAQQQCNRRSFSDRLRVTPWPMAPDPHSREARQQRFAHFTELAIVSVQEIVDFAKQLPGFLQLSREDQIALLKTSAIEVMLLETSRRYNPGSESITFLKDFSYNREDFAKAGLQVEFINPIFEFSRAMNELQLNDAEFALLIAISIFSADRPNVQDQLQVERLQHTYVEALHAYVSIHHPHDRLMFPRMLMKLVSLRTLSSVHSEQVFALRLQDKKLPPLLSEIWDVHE
Chain of Signal transducer and activator of transcription 3 (Homo sapiens) (P40763 whole entry, looked up): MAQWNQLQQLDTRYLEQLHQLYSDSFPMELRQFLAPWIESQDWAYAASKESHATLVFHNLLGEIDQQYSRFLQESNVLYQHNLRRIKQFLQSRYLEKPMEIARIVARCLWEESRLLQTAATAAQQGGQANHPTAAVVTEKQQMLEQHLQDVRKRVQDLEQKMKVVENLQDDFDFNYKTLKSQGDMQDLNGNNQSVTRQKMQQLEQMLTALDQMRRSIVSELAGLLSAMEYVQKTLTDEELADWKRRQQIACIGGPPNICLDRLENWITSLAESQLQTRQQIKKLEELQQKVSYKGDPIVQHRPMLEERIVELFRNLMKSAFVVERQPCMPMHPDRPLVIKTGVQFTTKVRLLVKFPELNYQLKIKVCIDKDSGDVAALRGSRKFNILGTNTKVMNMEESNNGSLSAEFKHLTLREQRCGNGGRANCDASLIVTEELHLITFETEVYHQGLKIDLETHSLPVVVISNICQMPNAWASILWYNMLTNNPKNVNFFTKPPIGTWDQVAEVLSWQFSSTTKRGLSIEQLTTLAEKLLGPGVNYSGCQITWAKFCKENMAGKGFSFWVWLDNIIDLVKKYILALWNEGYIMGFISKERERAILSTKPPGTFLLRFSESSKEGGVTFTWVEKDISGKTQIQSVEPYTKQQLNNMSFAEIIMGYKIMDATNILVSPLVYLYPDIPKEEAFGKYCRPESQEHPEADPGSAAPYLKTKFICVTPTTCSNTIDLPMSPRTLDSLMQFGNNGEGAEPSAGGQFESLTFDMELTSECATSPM
Chain of Transcription factor Sp1 (Homo sapiens) (P08047 whole entry, looked up): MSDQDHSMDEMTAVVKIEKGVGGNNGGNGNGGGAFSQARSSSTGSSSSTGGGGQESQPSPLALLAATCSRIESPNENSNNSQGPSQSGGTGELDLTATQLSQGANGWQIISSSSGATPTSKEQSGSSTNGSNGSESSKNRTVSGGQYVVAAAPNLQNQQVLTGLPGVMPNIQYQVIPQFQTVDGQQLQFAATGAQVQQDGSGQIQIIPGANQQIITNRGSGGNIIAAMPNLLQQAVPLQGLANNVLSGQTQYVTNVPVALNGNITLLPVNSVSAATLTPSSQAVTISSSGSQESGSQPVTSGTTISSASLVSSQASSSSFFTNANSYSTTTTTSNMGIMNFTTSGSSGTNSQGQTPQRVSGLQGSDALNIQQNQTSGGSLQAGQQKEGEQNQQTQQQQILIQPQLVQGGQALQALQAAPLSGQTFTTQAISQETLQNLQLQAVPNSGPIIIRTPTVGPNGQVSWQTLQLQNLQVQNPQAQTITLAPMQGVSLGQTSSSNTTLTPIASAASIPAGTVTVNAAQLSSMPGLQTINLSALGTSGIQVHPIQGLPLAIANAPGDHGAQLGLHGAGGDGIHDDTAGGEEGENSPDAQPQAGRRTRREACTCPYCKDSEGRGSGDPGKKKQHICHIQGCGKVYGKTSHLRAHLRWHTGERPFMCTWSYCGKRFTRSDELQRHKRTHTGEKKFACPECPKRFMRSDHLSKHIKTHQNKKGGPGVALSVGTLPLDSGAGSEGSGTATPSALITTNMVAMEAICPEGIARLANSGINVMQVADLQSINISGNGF
Chain of X-box-binding protein 1 (Homo sapiens) (P17861 whole entry, looked up, the tested form may be a part): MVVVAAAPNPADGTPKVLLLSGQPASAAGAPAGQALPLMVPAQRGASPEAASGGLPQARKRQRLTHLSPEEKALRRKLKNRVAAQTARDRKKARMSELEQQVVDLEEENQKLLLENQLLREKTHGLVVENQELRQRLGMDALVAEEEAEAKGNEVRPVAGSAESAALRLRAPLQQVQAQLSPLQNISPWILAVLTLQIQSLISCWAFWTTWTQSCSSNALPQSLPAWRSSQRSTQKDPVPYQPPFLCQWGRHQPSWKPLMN
Chain of Nuclear receptor subfamily 1 group I member 3 (Homo sapiens) (Q14994 whole entry, looked up, the tested form may be a part): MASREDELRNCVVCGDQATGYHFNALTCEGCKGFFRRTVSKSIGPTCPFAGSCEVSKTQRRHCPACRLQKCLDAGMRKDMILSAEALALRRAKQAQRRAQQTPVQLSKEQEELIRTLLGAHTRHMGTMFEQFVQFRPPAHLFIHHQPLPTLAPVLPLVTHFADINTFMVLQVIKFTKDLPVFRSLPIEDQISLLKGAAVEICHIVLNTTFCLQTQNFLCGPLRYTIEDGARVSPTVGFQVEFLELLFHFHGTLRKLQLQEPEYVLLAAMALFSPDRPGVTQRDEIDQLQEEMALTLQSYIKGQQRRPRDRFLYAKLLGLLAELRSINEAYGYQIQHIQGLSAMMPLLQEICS
Chain of Oxysterols receptor LXR-beta (Homo sapiens) (P55055 whole entry, looked up, the tested form may be a part): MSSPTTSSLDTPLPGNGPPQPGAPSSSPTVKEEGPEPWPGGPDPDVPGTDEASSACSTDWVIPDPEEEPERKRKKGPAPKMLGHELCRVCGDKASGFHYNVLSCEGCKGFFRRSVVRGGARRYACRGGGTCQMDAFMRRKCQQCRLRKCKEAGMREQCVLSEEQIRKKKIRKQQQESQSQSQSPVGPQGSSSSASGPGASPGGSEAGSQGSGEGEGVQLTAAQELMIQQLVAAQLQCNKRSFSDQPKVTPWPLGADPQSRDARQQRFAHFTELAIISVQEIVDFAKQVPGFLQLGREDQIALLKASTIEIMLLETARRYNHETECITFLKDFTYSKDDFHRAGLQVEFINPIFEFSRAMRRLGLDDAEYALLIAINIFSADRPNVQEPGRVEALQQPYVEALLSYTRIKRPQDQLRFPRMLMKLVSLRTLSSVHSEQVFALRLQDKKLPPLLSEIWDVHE
Chain of Glucocorticoid receptor (Homo sapiens) (P04150 whole entry, looked up): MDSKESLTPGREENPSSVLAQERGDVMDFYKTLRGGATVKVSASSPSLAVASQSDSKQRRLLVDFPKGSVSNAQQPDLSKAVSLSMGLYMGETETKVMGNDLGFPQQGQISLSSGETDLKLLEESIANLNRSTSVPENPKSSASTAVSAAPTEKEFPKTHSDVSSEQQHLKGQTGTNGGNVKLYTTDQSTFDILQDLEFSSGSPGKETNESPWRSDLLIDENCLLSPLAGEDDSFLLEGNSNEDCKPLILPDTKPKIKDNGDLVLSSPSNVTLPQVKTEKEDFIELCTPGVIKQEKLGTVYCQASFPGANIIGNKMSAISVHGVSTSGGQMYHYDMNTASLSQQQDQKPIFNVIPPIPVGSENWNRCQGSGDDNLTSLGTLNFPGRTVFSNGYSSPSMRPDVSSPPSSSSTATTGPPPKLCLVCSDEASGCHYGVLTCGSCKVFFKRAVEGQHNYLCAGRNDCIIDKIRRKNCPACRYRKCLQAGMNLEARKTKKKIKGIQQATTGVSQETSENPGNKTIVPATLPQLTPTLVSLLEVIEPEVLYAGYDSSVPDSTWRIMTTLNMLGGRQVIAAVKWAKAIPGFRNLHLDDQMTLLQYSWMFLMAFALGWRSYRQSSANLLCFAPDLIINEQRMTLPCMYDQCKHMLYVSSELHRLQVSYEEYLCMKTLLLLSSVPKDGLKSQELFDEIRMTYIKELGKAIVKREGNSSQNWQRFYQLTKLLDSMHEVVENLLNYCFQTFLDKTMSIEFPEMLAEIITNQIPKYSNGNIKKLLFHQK
Chain of Steroid hormone receptor ERR1 (Homo sapiens) (P11474 whole entry, looked up, the tested form may be a part): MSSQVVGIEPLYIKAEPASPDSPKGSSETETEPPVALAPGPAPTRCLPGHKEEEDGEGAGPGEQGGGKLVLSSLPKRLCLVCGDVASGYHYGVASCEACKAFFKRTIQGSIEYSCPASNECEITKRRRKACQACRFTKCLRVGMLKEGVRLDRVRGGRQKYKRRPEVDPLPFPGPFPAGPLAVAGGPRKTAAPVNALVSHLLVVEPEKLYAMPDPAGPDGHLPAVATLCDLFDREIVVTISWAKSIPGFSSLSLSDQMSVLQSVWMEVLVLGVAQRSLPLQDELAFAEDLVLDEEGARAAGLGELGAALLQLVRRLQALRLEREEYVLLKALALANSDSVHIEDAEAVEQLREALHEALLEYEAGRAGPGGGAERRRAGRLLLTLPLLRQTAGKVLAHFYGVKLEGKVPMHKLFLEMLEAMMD

Consider `CC(=O)OC(c1ccccc1)C(Cl)(Cl)Cl` (stereo not given), for which the outcome in assay [1], in [2], in assay [3], in assay [4], in assay [5] and in assay [6] was inactive. Also, the call in assay [7], in assay [8], in assay [9], in assay [10], in assay [11] and in assay [12] was inactive.

On to `CCC(C)c1cccc(C(C)CC)c1O` (stereo not given), for which the call in assay [1], in assay [2], in assay [3], in assay [4], in [5] and in assay [6] was inactive. The result in assay [7], in assay [8], in assay [9] and in [12] was inactive. The AC50 in assay [13] was 14.3 µM (active).

On to `N#Cc1ccccn1`, for which the result in assay [1], in assay [2], in assay [3], in assay [4], in assay [5] and in assay [6] was inactive. The outcome in assay [7], in assay [14], in assay [9], in assay [15], in assay [13] and in assay [12] was inactive.

On to `CC1(C)Cc2cccc(O)c2O1`, for which the call in assay [1], in [2], in assay [3], in [16], in assay [5] and in assay [6] was inactive. The result in assay [7], in assay [8], in assay [17], in [9], in assay [15] and in assay [13] was inactive.

Take `CCC(=O)c1ccccc1`: the compound was classed as inactive in assay [1], in assay [2], in assay [3], in assay [16], in [5] and in [6]. The outcome in [7], in assay [8], in assay [14], in assay [17], in assay [9] and in assay [15] was inactive.

For the compound `O=[N+]([O-])c1ccc(O)c([N+](=O)[O-])c1`, the result in [1], in assay [2], in assay [3], in assay [16], in assay [5] and in [6] was inactive. The compound was called inactive in assay [7], in assay [18], in [9], in assay [13] and in [12].

In the case of `CCOP(=S)(OCC)SCSP(=S)(OCC)OCC`, the compound was called inactive in assay [1], in [2], in assay [3], in [16], in assay [5] and in [6]. Besides, the compound was classed as inactive in assay [7], in [14], in assay [9], in assay [10] and in [11]. The AC50 is 1.32 µM (active) in assay [8], 3.88 µM (active) in assay [17], 7.73 µM (active) in assay [13] and 18.9 µM (active) in [12].

For orientation: AC50 means the midpoint of the concentration-response curve, whichever way the signal moves.
